This is a sample that favours compounds with a hit; in the whole collection about 8.7% have one here.
Pf growth 96h – P. falciparum growth inhibition at 96 hours. 320,000 tested, 6.9% active. P. falciparum luciferase reporter growth, 96 h. Potency, µM (highest dose often 28.7 µM), for inactives: at the highest dose activity change, negative = inhibition, most hits filed as inhibitors
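Infected RBCs, 2% Hct / 0.05% parasitemia final; luciferase-reporter P. falciparum; cpd 96 h, 37 C, 5% CO2; luciferase detection reagent; luminescence.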
Vaccinia Venus – inhibitors of vaccinia virus (Venus reporter). Vaccinia virus Venus reporter expression, fluorescence. Potency, µM (series often up to 36.5 µM), without a hit: at the highest dose activity change, negative = inhibition, usual class: inhibitors. 330,000 tested, 0.46% active. AID 720580; calls by dose curve; tested in A549 cells; further: nearly all actives have a fitted effect of over 30% in size
Pf growth 48h – inhibits P. falciparum growth in the first generation, 48 h | P. falciparum luciferase growth in erythrocytes, 48 h | Potency, µM (top dose mostly 28.7 µM), for the others: at the highest dose activity change, negative = inhibition, usual class: inhibitors | 310,000 tested, 5.9% active
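In quantitative HTS format, infected erythrocytes bearing luciferase-reporter parasites were treated for a single generation at 37 C. Luminescence after adding detection reagent served as the growth measure.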
VACV mCherry inh – inhibitors of vaccinia virus infection (mCherry reporter signal). Vaccinia virus mCherry reporter infection, fluorescence. Potency, µM (titrated, usually from 36.5 µM), for inactives: at the highest dose activity change, negative = inhibition, actives largely listed as inhibitors. 310,000 tested, 0.63% active. AID 720579; calls by dose curve; tested in A549 cells; further: nearly all actives have a fitted effect of over 35% in size
AMA1 RON2 block – disrupts binding of P. falciparum AMA1 to RON2 | AID 720542 | Potency, µM (doses to about 58.2 µM), for inactives: at the top dose activity change, negative = inhibition, actives largely listed as inhibitors | 360,000 tested, 0.2% active | AlphaScreen AMA1-biotinylated RON2 peptide binding;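 further: 0% = vehicle wells and -100% = peptide control; nearly all actives have a fitted effect of over 45% in size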
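AMA1 (3D7) with his tag at 25 nM final met compounds first, then biotinylated RON2 peptide at 25 nM; detection used donor plus acceptor beads, 10 µg/mL apiece, read by AlphaScreen after 30 min at room temperature.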
* hit, by the source's call; i = inactive; ? = inconclusive; . = no result shown; [ ] = dose if it differs, or a comment. Unless noted, the call rests on the fitted dose curve; in most records, active means well fitted curve in the direction sought with a large enough effect; inconclusive means small, poorly fitted or top-dose-only effect, or another doubt; inactive means no such curve, though single readings can be large; an effect the other way counts as inactive or inconclusive. Unless noted, on the % scale 0 is the no-effect control and ±100 the full control effect; potency means the concentration at half of the fitted maximal effect.

SMILES	Pf growth 96h	Vaccinia Venus	Pf growth 48h	VACV mCherry inh	AMA1 RON2 block
COc1ccc(CNC(=O)CSc2ncc(S(=O)(=O)c3ccc(C)c(Cl)c3)c(=O)[nH]2)cc1	.	7.3%	.	-5.0%	.
COc1cc(/C=C2\SC(=S)N(CCC(=O)Nc3ccccc3O)C2=O)cc(OC)c1OC	13.1µM*	.	?	.	-6.9%
COc1cc(OC)cc(-c2nnc(Nc3nc4c(F)cccc4s3)o2)c1	11.7µM*	-1.5%	-2.7%	i	96.1%
Cc1c(NS(=O)(=O)c2ccc(N(C)C3CCCCC3)c([N+](=O)[O-])c2)c(=O)n(-c2ccccc2)n1C	10.4µM*	-1.0%	?	i	-13.3%
Cc1nc2ccc(NC(=O)c3cccc(S(=O)(=O)N(C)c4ccccc4)c3)cc2s1	8.28µM*	?	?	?	-18.4%
C/C=C(/C)C(=O)OC1CC(C)(C)C[C@H]2C3=CC[C@@H]4[C@@]5(C)CCC(O[C@@H]6O[C@@H](C(=O)O)[C@@H](O)C(O[C@@H]7OC[C@H](O)[C@@H](O)[C@@H]7O[C@@H]7OC(CO)C(O)[C@@H](O)[C@@H]7O)C6O[C@@H]6OC(CO)C(O)C(O)C6O)[C@@](C)(CO)[C@@H]5CC[C@]4(C)[C@]3(C)CC(O)[C@@]12CO (stereo not given in full)	.	12.6µM*	.	?	-0.6%
O=C(Nc1ccc(Br)cc1F)c1ncoc1-c1ccco1	.	1.2%	.	i	.
O=C(CCc1nnc(C2(c3ccc(Cl)cc3)CCC2)o1)NC1CC1	-60.2%	-14.3%	10.4µM*	-27.6%	18.3%
COc1ccc(S(=O)(=O)NCC(c2ccco2)N2CCOCC2)cc1C (stereo not given)	.	-10.1%	.	-12.8%	.
CCCNC(=O)Cn1nc(-c2ccc(F)cc2)c2cnc3ccc(F)cc3c21	.	-1.0%	.	-11.7%	.
Cc1ccccc1NC(=O)CSc1nc2c(oc3ccccc32)c(=O)n1-c1ccccc1F	.	-8.3%	.	-11.6%	.
CCN1C(=O)/C(=C\c2nc3ccccc3c(=O)n2-c2ccccc2)c2ccccc21	-2.2%	-9.1%	10.4µM*	-25.8%	-0.1%
Cc1ccc2nc(N/N=C\c3ccc([N+](=O)[O-])o3)nc(-c3ccccc3)c2c1	?	-11.5%	.	.	-4.8%
CCCCN(C)C(=O)CSc1nc(NCc2ccc(OC)cc2)c2ccccc2n1	2.33µM*	.	10.4µM*	.	-4.0%
Cn1nc(-c2ccc(Cl)cc2)nc2c(=O)n(C)c(=O)nc1-2	0.928µM*	2µM*	?	2µM*	.
COC(=O)CSc1ncnc2c1sc1nc3c(cc12)COC(C)(C)C3	?	-6.0%	81.5%	-17.2%	-4.3%
COc1cc(N(Cc2ccccc2)Cc2ccccc2)c2ncn(C(C)C)c2c1	7.38µM*	-13.6%	5.86µM*	-18.2%	?
O=C(CN1CCOCC1)Nc1nc(-c2ccc3c(c2)CCN3S(=O)(=O)c2ccccc2)cs1	.	-19.1%	2.08µM*	?	10.3%
CCCCc1nc2ccccc2n2c(-c3ccc(OC)cc3)c3c(=O)n(C)c(=O)n(C)c3c12	.	-4.0%	.	-10.9%	.
COc1ccc(C(CNC(=O)c2nn(-c3ccccc3)c(=O)c3ccccc23)N2CCOCC2)cc1 (stereo not given)	10.4µM*	-6.7%	-49.3%	-10.6%	0.0%
O=[N+]([O-])c1ccc(Cc2ccc([N+](=O)[O-])cc2)cc1	.	-1.7%	.	-15.8%	-2.7%
Cn1c(=O)[nH]c(=O)c2c1nc(N1CCOCC1)n2CCc1ccccc1	9.6%	-8.3%	3.5%	-11.0%	-10.2%
Cc1cccc2c1c1ccc3c(c1n2C)C(=O)C=CC3=O	?	?	11.7µM*	-29.6%	-22.4%
COC(=O)c1cc(-c2ccc(C)cc2)c2c(=O)n(C)c(=O)n(C)c2n1	.	-9.5%	.	-10.1%	.
O=C(CSC1=NS(=O)(=O)c2ccccc21)Nc1ccccc1	-3.9%	10µM*	.	12.6µM*	10.0%
SMILES	Pf growth 96h	Vaccinia Venus	Pf growth 48h	VACV mCherry inh	AMA1 RON2 block
Cc1ccc(CCNCc2c(C(=O)O)c(C)n(-c3ccccc3)c2C)cc1	?	.	-23.0%	.	-1.7%
O=C(Nc1ccc(Nc2ccncc2)cc1)c1ccc([N+](=O)[O-])cc1	1.65µM*	-19.0%	2.62µM*	-5.6%	-4.0%
COc1ccc(CCN(C)C2CCCN(C(=O)Cn3cccn3)C2)cc1OC (stereo not given)	-7.5%	.	-5.9%	.	0.0%
COc1ccccc1CNC(=O)CCC1N=C2c3ccccc3N=C(SCC(=O)Nc3ccc(F)cc3)N2C1=O (stereo not given)	.	-19.1%	.	i	.
Cc1ccc(S(=O)(=O)Nc2ccc(O)c3cccnc23)cc1	9.28µM*	3.3%	6.57µM*	-22.8%	29.2%
COc1ccc(-n2cc(CNC3CCC(O)CC3)c(-c3cccc(F)c3)n2)cc1 (stereo not given)	?	-17.0%	?	-17.8%	-4.6%

From PubChem BioAssay
